# In PubChem BioAssay AID1224853 (National Center for Advancing Translational Sciences (NCATS), 2016):
# Records with an inconclusive call do not appear. Active and inactive are the calls of the source. Calls come from the whole dose curve; as a rule, active = well fitted inhibition curve with a large enough effect; inconclusive = small, poorly fitted or top-dose-only effect; inactive = no such curve, though single readings can be large or run the other way.
# Assay: Confirmation assay for measurement of the activity of small molecule inhibitors on Zika virus induced Caspase-3 activity in human astrocytoma cells
# In short: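 Caspase-Glo 3/7 luminescence after 6 h Zika infection (2 FFU/cell) of SNB-19 cells given compound 1 h beforehand. Data were normalised to uninfected and infected wells; percent inhibition of caspase-3 rise reported.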
row,SMILES,Potency
1,O=C1NC(=O)C(=Cc2ccc(-c3ccc(F)cc3)o2)S1,13.8 µM (active)
2,O=C(/C=C/c1ccc(O)cc1)c1ccc(O)cc1O,2.45 µM (active)
3,COc1cc2nc(N3CCN(C(=O)C4CCCO4)CC3)nc(N)c2cc1OC (stereo not drawn),17.3 µM (active)
4,CN1CC(=O)N/C1=N/C(=O)Nc1cccc(Cl)c1,6.9 µM (active)
5,CCCCCNC(=O)N1CCC(CN(Cc2ccc(Cl)cc2)Cc2ccc([N+](=O)[O-])s2)C1 (stereo not drawn),inactive
6,C[C@@H]1CCN(C(=O)CC#N)C[C@H]1N(C)c1ncnc2[nH]ccc12,inactive
7,Cc1c(NC(=O)c2ccc(C(C)(C)C)cc2)cccc1-c1cn(C)c(=O)c(Nc2ccc(C(=O)N3CCOCC3)cc2)n1,inactive
8,Nc1ccc(N=Nc2ccccc2)c(N)n1,12.3 µM (active)
9,Cc1cc(O)c2ccccc2c1O,inactive
10,COc1cccc(-c2cc(=O)c3ccccc3o2)c1N,7.74 µM (active)
11,C[C@@H](O[C@H]1OCCN(Cc2n[nH]c(=O)[nH]2)[C@@H]1c1ccc(F)cc1)c1cc(C(F)(F)F)cc(C(F)(F)F)c1,inactive
12,O=c1c2ccccc2nc2n1CCc1c-2[nH]c2ccccc12,4.89 µM (active)
13,CCOC1OC(=O)C[C@H]1NC(=O)[C@@H]1CCCN1C(=O)[C@@H](NC(=O)c1ccc(N)c(Cl)c1)C(C)(C)C (stereo partly drawn),inactive
14,O=C(Nc1ncc([N+](=O)[O-])s1)c1cccs1,1.73 µM (active)
15,O=S(=O)(O)CCSSCCS(=O)(=O)O,inactive
16,O=C(O)CCC(=O)c1ccc(-c2ccccc2)cc1,24.5 µM (active)
17,O=C(Nc1ccc(OC(F)(F)F)cc1)c1sccc1NCc1ccnc2ccccc12,6.9 µM (active)
18,Cc1ccc(C(=O)c2ccc(CC(=O)O)n2C)cc1,inactive
19,O=C(O)[C@@H](c1ccc(OCc2ccc3ccccc3n2)cc1)C1CCCC1,13.8 µM (active)
20,Clc1ccccc1-c1nc(-c2ccncc2)no1,7.74 µM (active)
21,C/C(=N\O)c1ccc(OCC(=O)N2CCCCC2)cc1,8.69 µM (active)
22,C[C@H](NC(=O)C(=O)Nc1ccccc1C(C)(C)C)C(=O)N[C@@H](CC(=O)O)C(=O)COc1c(F)c(F)cc(F)c1F,0.615 µM (active)
23,CN(C)CCCSc1ccccc1NC(=O)/C=C/c1ccccc1,8.69 µM (active)
